Outcome and AC50 data for 31 compounds are collected here from PubChem BioAssay (EPA / NIEHS).

Inconclusive results are not listed. Active and inactive are the calls of the source. Rule for the calls, unless noted: active = hit-call score of the fitted dose curve at least 0.9, where 1 is the maximum; inconclusive = response in the unintended direction; inactive = score below 0.9.

Experiment [1] in a line: CEETOX_H295R_MTT_cell_viability: Viability Assessment in the CeeTox HT-H295R MTT Assay (AID 2283718; active = hit-call score of the fitted dose curve at least 0.9, where 1 is the maximum; inactive = score below 0.9;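 for AC50: curve fitted both ways so AC50 may mark viability loss or gain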). An outline of the steps:
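H295R cells prestimulated 48 h with 10 uM forskolin, then exposed 48 h to test chemical (0.1% DMSO final). Viability by MTT (0.5 mg/ml, 4 h, 37 C), absorbance 570/650 nm; percent change versus DMSO, bidirectional fit.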

Experiment [2] concerns Thyroperoxidase (TPO), gene 54314. The experiment can be described thus: CCTE_Simmons_AUR_rTPO: CCTE's Amplex UltraRed Assay for Thyroperoxidase (TPO) Inhibition, Simmons Lab (AID 2283662).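 For AC50: potency for loss of signal meaning inhibition of peroxidase activity.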 An outline of the steps:
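Rat thyroid microsomal TPO + 25 uM AUR in 200 mM K phosphate; cpd 5 nM–87.5 uM [final], 8 conc, 0.5% DMSO; 300 uM H2O2 starts rxn; 37C dark 30 min; endpoint FI 544/590 nm; n=3.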

A short description of experiment [3]: CCTE_Simmons_CellTiterGLO_HEK293T: Viability Assessment in CCTE's Assays for Thyroperoxidase (TPO) Inhibition, Simmons Lab (AID 2283665).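 For AC50: cells exposed to compound for 24 h before readout; actives reduce ATP signal below DMSO vehicle meaning cytotoxicity.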 An outline of the steps: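 Cells were seeded overnight, then exposed to an eight-point series up to 87.5 uM final for 24 hours. CellTiter-Glo reagent was added and luminescence read after 20 min, giving ATP-based viability versus DMSO.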
Background: ATP-based viability assays read luminescence as a measure of living cells.

The target of experiment [4] is Luciferin 4-monooxygenase (Photinus pyralis) (UniProt P08659). The experiment can be described thus: CCTE_Simmons_QuantiLum_inhib_2: CCTE's Firefly Luciferase Inhibition Assay, Simmons Lab (AID 2283767).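 For AC50: potency for inhibitors that lower luciferase luminescence relative to DMSO.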 The method in brief:
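First, 5 ng purified luciferase in phosphate buffer with BSA is dispensed per well. Next, test chemicals (5 nM to 87.5 uM final, 0.5% DMSO) are added and incubated 30 min at 37C in darkness. Finally, luciferin reagent is injected and luminescence read kinetically.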

A short description of experiment [5]: ACEA_AR_agonist_AUC_viability: ACEA Biosciences xCELLigence Real-Time Cell Analysis on Androgen Receptor Agonism for Viability (AID 2283775).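 For AC50: viability read 80 hours after compound addition.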 An outline of the steps: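 22Rv1 cells; impedance growth kinetics; 8-pt 1:4 dilutions from 100 uM top final, ≤0.5% DMSO; n = 2; 80 h read; AUC viability, loss-of-signal vs DMSO.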
In experiment [6] the target is zebrafish Estrogen Receptor (ESR1), esr1 (gene 259252) (UniProt P57717). The experiment can be described thus: ATG_zfER1_XSP1: Attagene TRANS-FACTORIAL Multi-Species (XSP1) HepG2 Assay for zebrafish Estrogen Receptor (ESR1) (AID 2283772). The method in brief:
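Reporter mRNA induction, gauged via RT-PCR/capillary electrophoresis fluorescence relative to DMSO controls, in HepG2 cells transiently carrying GAL4-UAS reporter units; 24 h dosing.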

The subject of experiment [7] is zebrafish Estrogen Receptor (ESR2B), gene 317733. The experiment can be described thus: ATG_zfER2b_XSP1: Attagene TRANS-FACTORIAL Multi-Species (XSP1) HepG2 Assay for zebrafish Estrogen Receptor (ESR2B) (AID 2283773). An outline of the steps:
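Human hepatoma HepG2, transiently transfected with multi-reporter units; exogenous zebrafish ESR2B-Gal4 activity measured. Exposure 24 h alongside 3 nM 6-alpha-fluorotestosterone to partly stimulate AR.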

Experiment [8] concerns frog Estrogen Receptor (ESR2), gene 100174814. As to the kind of experiment: ATG_frER2_XSP1: Attagene TRANS-FACTORIAL Multi-Species (XSP1) HepG2 Assay for frog Estrogen Receptor (ESR2) (AID 2283774). An outline of the steps:
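Multiplexed TRANS-format reporter assay in human hepatoma HepG2: chimeric nuclear receptor-Gal4 activity reported as mRNA induction at 24 h, detected by fluorescent RT-PCR products on capillary electrophoresis and fitted upward from DMSO baseline.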

For experiment [9], the system named is frog Estrogen Receptor (ESR1), gene 398734. The experiment can be described thus: ATG_frER1_XSP1: Attagene TRANS-FACTORIAL Multi-Species (XSP1) HepG2 Assay for frog Estrogen Receptor (ESR1) (AID 2283777). An outline of the steps: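 After transient transfection and 24 h compound treatment, total RNA from HepG2 cells was reverse-transcribed, amplified, FAM-labeled and resolved by capillary electrophoresis. Signal increases were fitted against DMSO controls.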

Experiment [10] in a line: ACEA_AR_antagonist_AUC_viability: ACEA Biosciences xCELLigence Real-Time Cell Analysis on Androgen Receptor Antagonism for Viability (AID 2283776).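 Note: 22Rv1 human prostate cancer cells growing on impedance electrode plates; area under impedance growth curve at 80 h after dosing as viability; hits lower the growth signal relative to DMSO meaning cytotoxicity.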 The method in brief:
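Real-time electrical impedance tracks 22Rv1 proliferation after continuous compound exposure (top 100 uM final, 1:4 steps, 8 concentrations). The 80 h area-under-curve serves as the cytotoxicity readout relative to DMSO.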

Sequence of Luciferin 4-monooxygenase (Photinus pyralis) (P08659 whole entry, looked up): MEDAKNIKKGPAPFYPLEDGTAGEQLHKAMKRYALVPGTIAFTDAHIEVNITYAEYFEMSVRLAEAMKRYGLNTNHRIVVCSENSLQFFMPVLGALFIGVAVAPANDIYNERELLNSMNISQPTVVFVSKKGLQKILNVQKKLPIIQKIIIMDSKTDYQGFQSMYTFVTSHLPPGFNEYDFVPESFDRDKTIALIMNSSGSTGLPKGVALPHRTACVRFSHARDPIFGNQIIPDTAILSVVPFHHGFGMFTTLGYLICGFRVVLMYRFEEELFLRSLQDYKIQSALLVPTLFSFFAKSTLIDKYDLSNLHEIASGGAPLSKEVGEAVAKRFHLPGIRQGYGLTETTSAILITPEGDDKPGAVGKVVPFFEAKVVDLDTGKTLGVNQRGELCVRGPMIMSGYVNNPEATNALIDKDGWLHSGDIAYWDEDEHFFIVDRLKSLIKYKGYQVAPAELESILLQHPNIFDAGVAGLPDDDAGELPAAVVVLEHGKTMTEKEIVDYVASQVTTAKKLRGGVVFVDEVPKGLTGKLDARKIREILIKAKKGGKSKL
Sequence of zebrafish Estrogen Receptor (ESR1), esr1 (gene 259252) (P57717 whole entry, looked up, the tested form may be a part): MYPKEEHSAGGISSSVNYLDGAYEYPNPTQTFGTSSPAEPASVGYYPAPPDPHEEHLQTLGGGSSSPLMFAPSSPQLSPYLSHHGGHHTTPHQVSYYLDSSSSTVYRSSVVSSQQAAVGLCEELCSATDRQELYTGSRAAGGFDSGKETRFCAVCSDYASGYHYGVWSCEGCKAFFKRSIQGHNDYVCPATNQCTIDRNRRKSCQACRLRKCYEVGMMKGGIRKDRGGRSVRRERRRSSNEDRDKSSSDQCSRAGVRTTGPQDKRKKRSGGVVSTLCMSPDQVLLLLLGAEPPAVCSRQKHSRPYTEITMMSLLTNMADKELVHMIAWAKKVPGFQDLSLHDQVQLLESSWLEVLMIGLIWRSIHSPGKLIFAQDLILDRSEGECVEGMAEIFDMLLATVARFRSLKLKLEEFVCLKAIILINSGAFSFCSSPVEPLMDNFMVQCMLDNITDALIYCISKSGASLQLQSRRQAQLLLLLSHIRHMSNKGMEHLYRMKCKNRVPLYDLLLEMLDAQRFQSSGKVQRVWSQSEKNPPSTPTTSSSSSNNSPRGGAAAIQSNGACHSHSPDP

As to `CC1(C)[C@H](C(=O)OCc2cccc(Oc3ccccc3)c2)[C@@H]1C=C(Cl)Cl`, the call in [1] was inactive.

In the case of `O=c1cc(-c2ccccc2)oc2cc(O)cc(O)c12`, the AC50 was 23 µM (active) in experiment [2] and 5.53 µM (active) in experiment [4]. Also, the result in experiment [3] and in experiment [1] was inactive.

As to `Cc1ccc(C(C)C)cc1O`, the compound was classed as inactive in [2], in [3], in [1] and in experiment [4]. For the compound `Cc1ccc(O)c(C(C)(C)C)c1`, the AC50 is 20.6 µM (active) in experiment [2] and 65.6 µM (active) in experiment [3]. In addition, the result in experiment [4] and in [5] was inactive.

`CCCCCCCCCCCCCCCC(=O)OC[C@H](O)[C@H]1OC(=O)C(O)=C1O`: the AC50 in experiment [2] was 18.3 µM (active); in experiment [3], 74.2 µM (active). In experiment [4], the call was inactive. Regarding `NC(=O)Nc1ccc(Cl)cc1`, the result in experiment [1] and in experiment [5] was inactive. On to `COc1cc2ncnc(Nc3cccc(Cl)c3)c2cc1OC`, for which the outcome in experiment [1] was inactive. Take `CC(C)=CCC[C@](C)(O)[C@@H]1CC=C(C)CC1`: the result in experiment [5] was inactive. Same read-out and setting: under `CN(C)CCCN` stands “inactive”. Consider `CN(CCOc1ccc(CC2SC(=O)NC2=O)cc1)c1ccccn1` (configuration not stated), for which the call in [6] and in [8] was inactive. The half-maximal activity concentration (AC50) in experiment [7] was 0.0787 µM (active); in experiment [9], 0.0666 µM (active). On to `O=C[C@@H](O)[C@H](O)[C@H](O)CO`, for which the compound was classed as inactive in experiment [5] and in experiment [10]. For the compound `O=C(O)CCCCCCCC(=O)O`, the compound was called inactive in [5]. On to `CC1(C)[C@@H]2CC[C@@]1(C)[C@H](O)C2`, for which the call in [5] and in experiment [10] was inactive. As to `c1ccc(CCCc2ccccn2)cc1`, the compound was called inactive in experiment [1]. On to `CCCCC(CC)COC(=O)/C=C\C(=O)OCC(CC)CCCC` (configuration not stated), for which, in experiment [5], the compound was called inactive. With `CCCCCCCCCCCCCCCCCC(=O)OCC(CC)CCCC` (configuration not stated), the call in [10] was inactive.

For the compound `OCCOCCOCCOCCO`, in experiment [10], the outcome was inactive. As for `CN(C)C(=N)N=C(N)N`, the outcome in experiment [6] was inactive. Besides, in [7], the AC50 is 100 µM (active). Regarding `CC(C)C[C@H]1C(=O)N2CCC[C@H]2[C@]2(O)O[C@](NC(=O)[C@@H]3C=C4c5cccc6[nH]c(Br)c(c56)C[C@H]4N(C)C3)(C(C)C)C(=O)N12`, the compound was classed as inactive in experiment [5] and in experiment [10]. Regarding `BrC1CCC(Br)C(Br)CCC(Br)C(Br)CCC1Br` (configuration not stated), in experiment [5], the call was inactive. In the case of `Nc1cc([N+](=O)[O-])ccc1Cl`, in experiment [1], the compound was classed as inactive.

`CC1COc2ccccc2N1C(=O)C(Cl)Cl` (configuration not stated): the AC50 in [1] was 4.9 µM (active); in experiment [5], 2.33 µM (active). `CC1CC(OC(=O)c2ccccc2O)CC(C)(C)C1` (configuration not stated): the outcome in experiment [1] and in experiment [10] was inactive. For the compound `CCC/C=C/C=O`, the compound was classed as inactive in [10].

In the case of `CCCCCCCCC=O`, in [10], the compound was classed as inactive. As for `CCCCCCCCCC=O`, the call in [5] was inactive. On to `CCCC1CCC(=O)O1` (configuration not stated), for which the call in [10] was inactive. Turning to `NCCCCCCN`, the compound was classed as inactive in experiment [10]. As for `OC1OC[C@@H](O)[C@H](O)[C@H]1O` (some centres not stated), the compound was classed as inactive in experiment [5].

Take `CCCCCCCCCCC(CO)CCCCCCCC` (configuration not stated): in [5], the half-maximal activity concentration (AC50) is 9.96 µM (active). Regarding `O=C(O)C[C@H](O)C[C@H](O)/C=C/c1c(C2CC2)nc2ccccc2c1-c1ccc(F)cc1`, the compound was classed as inactive in experiment [1].

One may read the AC50 as the concentration at which the activity in the assay is half-maximal.
